# Results: PMC7819943, “Rice protein-binding microarrays: a tool to detect cis-acting elements near promoter regions in rice”
# Whole data set: some 39,000 sequences, median “fluorescence intensity (a.u.)” near 4,300, cut for the highest 2% near 39,000. The list comes from a sample in which the highest values are over-represented; it also holds similar and randomly drawn sequences.
# Target: T1, OsSMF1 (Oryza sativa, UniProt Q6ZLB0 1-436)
# T1 sequence: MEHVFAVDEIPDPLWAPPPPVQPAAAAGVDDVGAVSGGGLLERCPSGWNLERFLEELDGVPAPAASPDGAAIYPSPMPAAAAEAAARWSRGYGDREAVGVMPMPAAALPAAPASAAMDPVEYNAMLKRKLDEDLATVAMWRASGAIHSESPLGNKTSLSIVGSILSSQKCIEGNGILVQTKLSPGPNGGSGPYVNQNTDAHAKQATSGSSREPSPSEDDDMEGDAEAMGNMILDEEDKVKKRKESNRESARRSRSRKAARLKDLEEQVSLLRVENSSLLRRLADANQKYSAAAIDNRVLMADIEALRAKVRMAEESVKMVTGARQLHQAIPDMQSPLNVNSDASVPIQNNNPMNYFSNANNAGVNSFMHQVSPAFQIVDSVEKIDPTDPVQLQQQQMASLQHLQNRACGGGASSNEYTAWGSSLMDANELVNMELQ
# Experiment: protein-binding microarray (RPBM); PBS, 2% BSA, 51.3 ng/ul salmon testes DNA, 50 uM zinc acetate, 200 nM TF, 25 C, 1 h; high values mean tight binding
# Details: protein: recombinant; tags: N-terminal polyhistidine and DsRed monomer fusion (pET32a); chain copies: 2; label: CyDye5-dUTP incorporated in the synthesized complementary strand; 3' TTTTT single-stranded linker to array surface; dsDNA, one strand shown
# Procedure, shortened: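 Binding signal is defined as the fluorescence intensity of each feature in arbitrary units, read on an Axon 4000B scanner. Transcription factors with N-terminal polyhistidine and DsRed fusions came from E. coli BL21-CodonPlus and were purified on Ni–NTA. They were incubated at 200 nM for 1 h at 25 °C on a custom Agilent array that had been made double-stranded with Cy5-dUTP, with 50 µM zinc acetate present, and the array was washed.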
row,Sequence,binding signal
1,TCCAAATCCTATGAAATTCCTATGGAAATCCACGTTGCATCGGAGTCACCTAGTGCAG,7670 fluorescence intensity (a.u.)
2,CATCCTAACGGATTATTCTCTCAACCCCACGAACCATTCACGGAGTCACCTAGTGCAG,19200 fluorescence intensity (a.u.)
3,TGAGAGAGAATTGCATTTTATGACATGCCCATATGATGATCGGAGTCACCTAGTGCAG,17600 fluorescence intensity (a.u.)
4,GTGGCGCGCGCGCGCACGCACGCTGGGCGACACGCCACGCCGGAGTCACCTAGTGCAG,4530 fluorescence intensity (a.u.)
5,GCCGCCGCCGCCGTCTGCACCCGCGTCAGCGCTCCACAAACGGAGTCACCTAGTGCAG,3440 fluorescence intensity (a.u.)
6,GCAGATCTTGACTATCTCCACGGGATATATACACGGCGGCCGGAGTCACCTAGTGCAG,22300 fluorescence intensity (a.u.)
7,CACCAGGCACCGACTGCCGTAGTGTCACCGGCCACAGTGCCGGAGTCACCTAGTGCAG,3220 fluorescence intensity (a.u.)
8,CCAGATATCTTTTACTAAAGGATGGAAATGAGGCGTAATTCGGAGTCACCTAGTGCAG,29100 fluorescence intensity (a.u.)
9,ATGAAATGGACCTCAAGATCGAGTCATGACAAGACAACGGCGGAGTCACCTAGTGCAG,4150 fluorescence intensity (a.u.)
10,TGCTTAGCCGTGCGGCCCGTGCGGCGTCAATGGCGTGGCGCGGAGTCACCTAGTGCAG,4440 fluorescence intensity (a.u.)
11,CTCTCTCTCTCTCTCTCTCTCTCTCTTGCCATTTAAAAGACGGAGTCACCTAGTGCAG,4760 fluorescence intensity (a.u.)
12,ACCCCTGCGAATATATAATTTCCCCGCGAGGCCGCGAGCCCGGAGTCACCTAGTGCAG,47700 fluorescence intensity (a.u.)
13,TGATTAAAGTATTCTTATTTCTCTTTTGAGCAATATCTAACGGAGTCACCTAGTGCAG,21900 fluorescence intensity (a.u.)
14,CAAGAATGTACTGAGTACGTCTCAATCCACGTGTTTGAGCCGGAGTCACCTAGTGCAG,4960 fluorescence intensity (a.u.)
15,TAAAATTATTATATTTTATAAGAAAGGTAACAAGTAAACACGGAGTCACCTAGTGCAG,28600 fluorescence intensity (a.u.)
16,CCCGGGCCTCGCCGCGCCGCGCCACGCCACGCCTCCGCCCCGGAGTCACCTAGTGCAG,7580 fluorescence intensity (a.u.)
17,CGCGCGCGCCGCCGCCGGTCGGTAACGACGGCGACGATGACGGAGTCACCTAGTGCAG,65500 fluorescence intensity (a.u.)
18,ACAAGAGCCAGCGCGGCGTGTGTGCGCGATTTCTCTCTTCCGGAGTCACCTAGTGCAG,3210 fluorescence intensity (a.u.)
19,GCGTGCCGAAGGTGTGTCCCCTGCACCGGCTCCGGCAGGTCGGAGTCACCTAGTGCAG,9960 fluorescence intensity (a.u.)
20,CTCTCAAAATATTCGGATGTAATTTTAGTCGCACAAACATCGGAGTCACCTAGTGCAG,39200 fluorescence intensity (a.u.)
21,CTCATAGTCATAGTTACTGATTTGTTTGCTCATAGTCATACGGAGTCACCTAGTGCAG,22700 fluorescence intensity (a.u.)

row,Sequence,binding signal
1,TTGCCGTATCGGCTCGCCTGAAAGCGTGTCATTAGCATGACGGAGTCACCTAGTGCAG,3950 fluorescence intensity (a.u.)
2,AAGTTATACTTAAAGTATTATAAATAATAAAGTAAGTCACCGGAGTCACCTAGTGCAG,34100 fluorescence intensity (a.u.)
3,TATAATTGCTACGTAAGCGCCACGTCAATGCCATGTCAGACGGAGTCACCTAGTGCAG,15700 fluorescence intensity (a.u.)
4,GTCCCTATCACATCGGATGTTTGAACAAAACAGAATATACCGGAGTCACCTAGTGCAG,45600 fluorescence intensity (a.u.)
5,GTTGGAGATGCTCTGAGAAACGCATATGTGGATGGTCTTACGGAGTCACCTAGTGCAG,48100 fluorescence intensity (a.u.)
6,TCAGCGAATTGGTACGTACCCTTGTACGTGTTGACGCCATCGGAGTCACCTAGTGCAG,3650 fluorescence intensity (a.u.)
7,CACCGCGACGCACATACCCACCCGCCGGCCACGCACGAGACGGAGTCACCTAGTGCAG,4460 fluorescence intensity (a.u.)
8,ACTCCCTCGACGGTTTTGGAGGGCGATTTTGCTGACGTGGCGGAGTCACCTAGTGCAG,47600 fluorescence intensity (a.u.)
9,TGGAGGCGACGTGGCGGTCGTTGACTCGTTGTGTGCTCGACGGAGTCACCTAGTGCAG,7090 fluorescence intensity (a.u.)
10,TATGTACCTTTTCCACAGAACCCTCTACTGTGCCAGGTCACGGAGTCACCTAGTGCAG,15600 fluorescence intensity (a.u.)
11,TACAACTACGGCCCTCCGCAGCCACAGGCGCCGCCGCCGCCGGAGTCACCTAGTGCAG,3340 fluorescence intensity (a.u.)
12,CGTGCCGACGCGTGCCTCGCCAACGTGTCGCAACGCCTCACGGAGTCACCTAGTGCAG,8980 fluorescence intensity (a.u.)
13,ATCCACGTGGCAATGTATTAATCCAGTCAGCAACATCTCACGGAGTCACCTAGTGCAG,12400 fluorescence intensity (a.u.)
14,CACGCAGTAGGGATCGAGGATGTCGTACGCGTACCTCTTCCGGAGTCACCTAGTGCAG,26100 fluorescence intensity (a.u.)
15,ATAAATTTGGACGCATCCCAAAATTCGGCAAACATATGACCGGAGTCACCTAGTGCAG,39200 fluorescence intensity (a.u.)
16,GGCGGTGCTGGTGGAGGCGGTGGTCTCGGAGGTGGAGCAGCGGAGTCACCTAGTGCAG,46000 fluorescence intensity (a.u.)
17,ATTGTACACAACAAATTGAAATTTTCAATTCAACTTTTAACGGAGTCACCTAGTGCAG,43200 fluorescence intensity (a.u.)
18,CTTCTAGCTGACACCTGTGCGCCGCCGCCTAATTTCAACTCGGAGTCACCTAGTGCAG,3930 fluorescence intensity (a.u.)
19,GCCGCTTTTGCGAATTTTGCACGTAGACCCCTTGCCGCCCCGGAGTCACCTAGTGCAG,3330 fluorescence intensity (a.u.)
20,TCAAAGGGTTTCATAAATTTTATGTATATTTTACAAGATTCGGAGTCACCTAGTGCAG,5540 fluorescence intensity (a.u.)
21,TTATTTATAACTGATCTAATAGCCAATTCACACAATAATTCGGAGTCACCTAGTGCAG,13700 fluorescence intensity (a.u.)
